Experimental findings from PubChem BioAssay AID796 (Columbia University Molecular Screening Center, 2007) are described below.

About 410 (0.44%) of roughly 94,000 compounds were called active.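 Rule for the calls: active = inhibition above about 30% together with a positive call from visual inspection of the well image (limit read from the data); inconclusive = inhibition above a set limit but visual check negative; inactive = inhibition not above a set limit, visual check negative.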 The full list was thinned out, with actives kept by preference.

By inhibition is commonly meant the drop in the measured response relative to a control, in per cent.

This assay can be described thus: inhibitors of IL-1B driven NFkB p65 nuclear import, primary screen, imaging, HUVEC, IL-1B stimulus, high-content imaging (AID 796).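 Note: nuclear over cytoplasmic p65 intensity ratio measured by imaging; 0% = IL-1B stimulated DMSO wells and 100% = unstimulated DMSO wells.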 The settings on record: HUVEC IL-1B NFkB p65 nuclear translocation imaging; at 2 µM; hits give high values.
Turning to `Cc1cccc(C(=O)Nc2ccccc2N2CCN(c3ccc(F)cc3)CC2)c1`, the inhibition was 4.6% (inactive). The result for `c1ccc2c(C[n+]3csc4ccccc43)cccc2c1` reads -13.2% (inactive). The result for `OC(c1ccccc1)c1nccn1Cc1ccccc1` (configuration not stated) reads -26.3% (inactive); that for `COc1ccc(C(=O)Oc2cc(/C=N/NS(=O)(=O)c3ccc(C)cc3)ccc2OC)cc1`, -13.4% (inactive).

With `CC(CC(=O)Nc1cc(C(F)(F)F)ccc1Cl)c1ccccc1` (configuration not stated), the inhibition was -2.6% (inactive). In the case of `CC(C)C(NS(=O)(=O)c1cccs1)C(=O)Nc1nc(C(C)(C)C)cs1` (configuration not stated) it was 1.6% (inactive).

Turning to `c1ccc(C(c2ccccc2)N2CCN(Cc3nnnn3C3CCCCC3)CC2)cc1`, the inhibition is 10.8% (inactive).

Consider `O=S(=O)(c1cccc2nonc12)N1CCN(c2cccc(Cl)c2)CC1`, for which the inhibition is -0.1% (inactive). In the case of `Cc1ccc(C(c2nnnn2CS(=O)(=O)c2ccc(C)cc2)N2CCC(C)CC2)cc1` (configuration not stated) it was -0.3% (inactive); in that of `Cc1cc(=O)oc2cc(OC(C)C(=O)Nc3ccc(N4CCOCC4)cc3)ccc12` (configuration not stated), 22.6% (inactive); in that of `COc1ccc(S(=O)(=O)Nc2ccc(F)cc2)c(C)c1C`, 74% (active).

On to `Cn1cnc([N+](=O)[O-])c1Sc1ccccc1`, for which the inhibition was 7% (inactive). For `Cc1cc(C)cc(N(CC(=O)Nc2c(C)n(C)n(-c3ccccc3)c2=O)S(C)(=O)=O)c1`, the inhibition was -3.1% (inactive).

Consider `CCc1ccccc1NC(=O)CSc1nnc([C@@H](NC(=O)OC(C)(C)C)C(C)C)o1`, for which the inhibition was 0.3% (inactive). In the case of `O=C(COc1ccc(Cl)cc1)NCCC1=CCCCC1` it was 1.3% (inactive). On to `CCc1ccc(/C=N/NC(=O)c2ccc(OC3CCCC3)cc2)s1`, for which the inhibition is 0.3% (inactive). The result for `Cc1ccc(-n2c(=O)cc(N3CCN(Cc4ccccc4)CC3)[nH]c2=O)cc1` reads -36.5% (inactive).

In the case of `COc1cc(/C=N/O)cc(Br)c1OCc1cccc(Cl)c1`, the inhibition was -0.3% (inactive). In the case of `CC1(C)CC(=O)C=C(NCCN2CCNCC2)C1` it was -15.8% (inactive).

Consider `COc1ccc(C(F)(F)F)cc1N/C=C\c1nnnn1-c1ccc(C)cc1`, for which the inhibition was 7.9% (inactive). In the case of `c1cncc(-c2nnc3n2C2(CCCCC2)Cc2ccccc2-3)c1` it was -4.9% (inactive); in that of `COc1ccc(S(=O)(=O)Nc2ccc3c(c2)OCO3)cc1Cl`, 96.2% (active); in that of `CC(=O)Nc1ccc(N2C(=O)C3C4CC(=O)C(c5ccccc54)C3C2=O)cc1` (configuration not stated), 4.6% (inactive). The result for `COc1ccc(OCC(=O)N2CCN(C(=O)COc3ccccc3)CC2)cc1` reads -0.4% (inactive); that for `COc1ccc(F)cc1S(=O)(=O)Nc1ccc2c(c1)OCO2`, -3.1% (inactive); that for `CCOCC(=O)Nc1sc2c(c1C(=O)OCC)CCCC2`, 31.1% (active).

In the case of `Cc1nn(C)c(Oc2ccc(Cl)cc2)c1C=O`, the inhibition is -7.4% (inactive).
